Bioassay records: PubChem, National Center for Advancing Translational Sciences (NCATS)
HCMV inh = blocks human cytomegalovirus replication | actives 4.5% (n = 410,000) | activity change, negative = inhibition, % at 57.5 µM | HFF cells, HCMV-luciferase reporter, 72 h; hits give low values; in the data active = activity change below about -60%; inconclusive = no clear call, values can overlap the other calls; inactive = above about -39%
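Compounds were evaluated in HFFs infected with an HCMV luciferase reporter virus (MOI 1 PFU/cell). Luciferase in lysates collected 72 h post infection served as the replication measure.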
Pf growth 48h = P. falciparum growth inhibition at 48 hours (one generation). P. falciparum luciferase growth in erythrocytes, 48 h. Potency, µM (top dose mostly 28.7 µM), inactives show at the top dose activity change, negative = inhibition, actives largely listed as inhibitors. actives 5.9% (n = 310,000). AID 504832; note: potency is the fitted concentration of half-maximal effect
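In quantitative HTS format, infected erythrocytes bearing luciferase-reporter parasites were treated for a single generation at 37 C. Luminescence after adding detection reagent served as the growth measure.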
Pf growth 96h = P. falciparum growth inhibition at 96 hours. P. falciparum luciferase reporter growth, 96 h. Potency, µM (doses to about 28.7 µM), without a hit: at the highest dose activity change, negative = inhibition, most hits filed as inhibitors. actives 6.9% (n = 320,000); note: potency is the fitted concentration of half-maximal effect
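Readout is luminescence from an integrated firefly luciferase in P. falciparum. Red cells, 2% hematocrit and 0.05% parasitemia final, were cultured with compound through two parasite generations (96 hours) at 37 C, 5% CO2.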
HCV inh = inhibitors of hepatitis C virus infection; Huh7.5.1 HCVcc-Cre infection, luciferase reporter, 44 h; Potency, µM (highest dose often 41.8 µM), inactives show at the top dose activity change, negative = inhibition, actives largely listed as inhibitors; actives 3.4% (n = 340,000); AID 651820; note: potency is the fitted concentration of half-maximal effect
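1,000 cells/well; 4 h culture; + compound; + HCVcc-Cre (~0.5 moi); 44 h; luciferase substrate, RT 15 min; read 15 sec.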
* marks the source's active call; other numbers are inactive results. Rows were chosen to be rich in hits. Some 13% of all compounds tested hit in one or more screens of this group. Unless noted, calls come from the whole dose curve; as a rule, active = well fitted inhibition curve with a large enough effect; inconclusive = small, poorly fitted or top-dose-only effect, or another doubt; inactive = no such curve, though single readings can be large or run the other way. % is set by controls: 0 for no effect and ±100 for the full control effect.

Screening CCOCCCN(Cc1ccco1)C(=O)c1cc2c(s1)-c1c(C)cccc1OC2 returned HCMV inh -31.
For COc1ccc2c(c1)c(=O)c(C(=O)c1ccccc1)cn2CC(=O)Nc1ccc2c(c1)OCO2 the results were HCMV inh -103*.
Cn1cnc(S(=O)(=O)N2CCC(C(=O)Nc3ccc(Cl)c(C(F)(F)F)c3)CC2)c1 was read as HCMV inh -76*.
`CC(C)c1cc(C(=O)NC(C)c2ccccc2)no1` (configuration not stated) gave HCMV inh 1.
Screening O=C(NNC(=O)c1ccccc1O)c1ccc(S(=O)(=O)Nc2ccccc2F)cc1 returned HCMV inh -4, Pf growth 48h inconclusive, Pf growth 96h -8% and HCV inh 16µM*.
`O=C(CCNS(=O)(=O)c1ccc(OC(F)(F)F)cc1)NCCc1c[nH]c2ccccc12` gave HCMV inh 0, Pf growth 48h inconclusive, Pf growth 96h 10µM* and HCV inh inconclusive.
Screening COC(=O)c1ccc(C2C(C#N)=C(N)Oc3cc(N)ccc32)cc1 (configuration not stated) returned HCMV inh 18, Pf growth 48h -21%, Pf growth 96h 12µM* and HCV inh 15%.
For CC1CC(C)CN(CCCNC(=O)CN2C(=O)c3cccnc3Oc3ccc(Cl)cc32)C1 (configuration not stated) the results were HCMV inh 0, Pf growth 48h 10µM*, Pf growth 96h inconclusive and HCV inh 6%.
Cn1nc(-c2ccccc2F)c2cc(C(=O)NCc3cccc(Cl)c3)sc21 was read as HCMV inh -32.
For CC(=O)N1CCN(c2ccc(NC(=O)c3ccc(C(C)(C)C)cc3)cc2)CC1 the results were HCMV inh -86*, Pf growth 48h 10µM*, Pf growth 96h 1% and HCV inh inconclusive.
For COc1ccc(/C=N/NC(=O)c2ccncc2)cc1CN1CCN(c2ccc(F)cc2)CC1 the results were HCMV inh -33, Pf growth 48h -2%, Pf growth 96h 3.7µM* and HCV inh 22%.
For CS(=O)(=O)N1CCc2cc(S(=O)(=O)NCc3ccccc3Cl)ccc21 the results were HCMV inh -5.
Cc1ccc(C(=O)NCCSC2CCCCC2)cc1S(=O)(=O)Nc1ccccc1 was read as HCMV inh -75*, Pf growth 48h 10%, Pf growth 96h inconclusive and HCV inh inconclusive.
`CC(C)c1ccc(NC(=O)C(NS(=O)(=O)c2ccc3c(c2)CCC(=O)N3)c2ccccc2)cc1` (configuration not stated) gave HCMV inh 35.
`O=c1cc(N=Nc2ccc(Cl)cc2)[nH]c(=O)[nH]1` gave HCMV inh -100*, Pf growth 48h -9%, Pf growth 96h inconclusive and HCV inh inconclusive.
`CC(C)(C)C(=O)Nc1ccc2nc(SCC(=O)N3CCc4ccccc43)sc2c1` gave HCMV inh -9.
N#CC1=C(N)NC(SCC(=O)Nc2ccccc2)=C(C#N)C12CCCCC2 was read as HCMV inh -21, Pf growth 48h inconclusive, Pf growth 96h 13µM* and HCV inh inconclusive.
Cc1nc(C)c(C(=O)N/N=C/c2cc(Br)ccc2O)s1 was read as HCMV inh -99*, Pf growth 48h 2.3µM*, Pf growth 96h 5.2µM* and HCV inh inconclusive.
For CCc1c(C)nc2c(C#N)c[nH]n2c1=O the results were HCMV inh 48, Pf growth 48h -2%, Pf growth 96h 0.52µM* and HCV inh 19%.
O=C(/C=C/c1ccccc1)Nc1cc(-c2nc3ccccc3o2)ccc1Cl was read as HCMV inh 44.
For CSc1ccc(CCNC(=O)CCc2nnc3ccc(N4CCCC4)nn23)cc1 the results were HCMV inh -12, Pf growth 48h inconclusive, Pf growth 96h 9.3µM* and HCV inh -15%.
For COCCNC(=O)C1(C)CCCN(C(=O)c2ccco2)C1 (configuration not stated) the results were HCMV inh 22.
Screening COc1cccc2c1ncc1c(-c3ccc(C)cc3)nn(-c3cccc([N+](=O)[O-])c3)c12 returned HCMV inh 0.
O=C(Nc1c2c(nn1-c1ccc(Cl)cc1)CS(=O)(=O)C2)c1ccc(Br)cc1 was read as HCMV inh -76*.
CC1CCN(CCCC(=O)c2ccc(F)cc2)CC1 was read as Pf growth 48h -18% and Pf growth 96h inconclusive.
`Cn1c(=O)c2c(SCC(=O)NC3CCCC3)nc(CC(C)(C)C)nc2n(C)c1=O` gave HCMV inh inconclusive, Pf growth 48h inconclusive, Pf growth 96h 13µM* and HCV inh -18%.
`NS(=O)(=O)c1ccc(CCNc2nccn(-c3cccc(C(F)(F)F)c3)c2=O)cc1` gave HCMV inh -11.
Screening COc1ccc(OC)c(NC(=O)CSC2=NN3CCCC(=O)N=C3S2)c1 returned HCMV inh 4, Pf growth 48h -17%, Pf growth 96h 50% and HCV inh -22%.
COc1ccc([C@@]23Oc4cc(OC)cc(OC)c4[C@]2(O)[C@H](O)[C@H](C(=O)N(C)C)[C@H]3c2ccccc2)cc1 was read as HCMV inh -98*.
`CC(=O)Oc1ccc(C(=C2CCCCC2)c2ccc(OC(C)=O)cc2)cc1` gave Pf growth 48h -7% and Pf growth 96h -34%.
CCCCN(C)C(=O)CN1C(=O)c2cccnc2Oc2ccc(Cl)cc21 was read as HCMV inh 0.
For N#Cc1ccc2c(c1)NC(=O)C1CCCN21 (configuration not stated) the results were HCMV inh 3, Pf growth 48h inconclusive, Pf growth 96h 11% and HCV inh inconclusive.
`COc1c(Cl)cc(Cl)cc1CNCCSc1nnnn1C` gave HCMV inh -35.
Screening Clc1ccc(NNc2ccnc3cc(Cl)ccc23)cc1 returned HCMV inh -69*, Pf growth 48h 1.7µM*, Pf growth 96h 1.7µM* and HCV inh -13%.
For O=C(CCl)Nc1cccc(Oc2ccccc2)c1 the results were HCMV inh -97*, Pf growth 48h inconclusive, Pf growth 96h 4.7µM* and HCV inh inconclusive.
Cc1cc(C)cc(C(=O)Nc2c(C(=O)Nc3ccccc3F)oc3ccccc23)c1 was read as HCMV inh 1.
